Our source for the outcome and AC50 values is PubChem BioAssay (EPA / NIEHS).

Inconclusive results are not listed. Calls of active or inactive are those of the source. How the source made its calls: active means hit-call score of the fitted dose curve at least 0.9, where 1 is the maximum; inconclusive means response in the unintended direction; inactive means score below 0.9.

Read-out in this assay: ABC Transporter (ABCB1), ABCB1 (gene 5243)
Put plainly: CLD_ABCB1_48hr: CellzDirect (CLD) Gene Expression Assay for ABC Transporter (ABCB1) at 48 hours (AID 2283695).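 On AC50: potency for induction meaning increase of mRNA over DMSO vehicle.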 Here is the method:
CLD_48hr is a cell-based, multiplexed-readout assay that uses hepatocyte, a human liver primary cell, with measurements taken at 48 hours after chemical dosing in a 96-well plate.CLD_ABCB1_48hr is one of 16 assay component(s) measured or calculated from the CLD_48hr assay. It is designed to make measurements of mRNA induction, a form of inducible reporter, as detected with chemiluminescence signals by Quantitative Nuclease Protection Assay (qNPA) technology.Data from the assay component CLD_ABCB1_48hr was analyzed at the endpoint, CLD_ABCB1_48hr, in the positive analysis fitting direction relative to DMSO as the negative control and baseline of activity. Using a type of inducible reporter, gain-of-signal activity can be used to understand changes in the reporter gene as they relate to the gene ABCB1. Furthermore, this assay endpoint can be referred to as a primary readout. To generalize the intended target to other relatable targets, this assay endpoint is annotated to the transporter intended target family, where subfamily is ABC transporter.
Human hepatocyte cultures were treated daily for two consecutive days with fresh dosing solutions containing appropriate concentrations of the 320 ToxCast chemicals (chemical identities were blinded to CellzDirect and other ToxCast collaborators), vehicle control (0.2% DMSO), and positive control inducers as summarized in Table 1. Due to the large number of treatment groups and chemicals examined, the ToxCast chemicals were divided into two groups (spanning two independent cultures of hepatocytes from separate donor preparations (Hu778: ToxCast plates 1 and 2; Hu776: ToxCast plates 3 and 4). Each preparation of human hepatocyte cultures was treated with respective vehicle control, medium only control, set of six positive controls/reference chemicals for the five hepatic receptor pathways, and a subset of eight of the ToxCast chemicals (indoxacarb, pyrithiobac-sodium, norflurazon, cyhalofop-butyl, methomyl, thiram, acetochlor, and propiconazole). These replicate data, coupled with internal replicates designed within the blinded ToxCast chemical library, provided additional data to evaluate interindividual differences between hepatocyte preparations and their potential impact on chemical profiles.Cell morphology and integrity were evaluated using phase-contrast microscopy as an indicator of hepatocyte cell health (Tyson & Green, 1987). Cultures for each treatment group (i.e., media, vehicle [0.2% DMSO], positive control inducers [multiple concentrations], and the ToxCast chemicals [multiple concentrations]) were observed and cell morphology was assessed relative to vehicle control cultures at each harvest time point (0, 6, 24, or 48 h). […] Images were evaluated at the conclusion of the study to assess changes in cell integrity and account for the effects of chemical exposure on uncharacteristic changes in concentration-dependent gene expression profiles. The results from these determinations of apparent cytotoxicity were annotated (yes/no) alongside the corresponding qNPA data for reference.At the conclusion of each treatment period, hepatocyte cultures (96-well) were washed with 1 volume of HBSS, lysed by addition of 25 ul ArrayPlate lysis buffer (HTG, Tucson, AZ), and 70 ul/well of Denaturation Oil, denatured by incubation at 95C for 10 min, and frozen at approximately -70C until analysis by nuclease protection assay (qNPA) (Roberts et al., 2007). For qNPA analysis, cell lysates were thawed at 50C for approximately 30 min, qNPA probes were added, and samples were incubated at 95C for 10 min to begin the detection process by denaturing the target RNA, dissociating the duplexes and secondary structure hybridization. At the conclusion of the hybridization period, S1 nuclease reagent was added to each sample to digest all nonprotected nucleotides at 50C for 60-90 min. […]
Turning to `COc1nc(NC(C)C)nc(NC(C)C)n1`, the molecule was classed as inactive. As to `C=CC1(C)OC(=O)N(c2cc(Cl)cc(Cl)c2)C1=O` (stereo not given), the outcome was inactive. On the same count and under the same terms, the value for `CCOC(=O)CC(SP(=S)(OC)OC)C(=O)OCC` (stereo not given) was “inactive”; that for `C=CCC1=C(C)C(OC(=O)C2C(C=C(C)C)C2(C)C)CC1=O` (stereo not given) was “inactive”; that for `CCCN(CCC)c1c([N+](=O)[O-])cc(S(N)(=O)=O)cc1[N+](=O)[O-]` was “inactive”. Still for that read-out and setting: under `CCCC1COC(Cn2cncn2)(c2ccc(Cl)cc2Cl)O1` (stereo not given) stands “inactive”; under `CCCCC(CC)COC(=O)c1ccccc1C(=O)OCC(CC)CCCC` (stereo not given), “inactive”; under `CNC(=O)ON=CC(C)(C)SC`, “inactive”.

For the molecule `CCCCNC(=O)n1c(NC(=O)OC)nc2ccccc21`, the molecule was called inactive. Take `Cc1c(F)c(F)c(COC(=O)C2C(/C=C(\Cl)C(F)(F)F)C2(C)C)c(F)c1F` (stereo not given): the result was inactive. Still for that read-out and setting: the value for `Fc1ccc(Oc2ccnc3cc(Cl)cc(Cl)c23)cc1` was “inactive”; that for `CC1COC(Cn2cncn2)(c2ccc(Oc3ccc(Cl)cc3)cc2Cl)O1` (stereo not given) was “inactive”. As for `N#CC(CCc1ccc(Cl)cc1)(Cn1cncn1)c1ccccc1` (stereo not given), the outcome was inactive. On to `CC(C)Oc1cc(-n2nc(C(C)(C)C)oc2=O)c(Cl)cc1Cl`, for which the result was inactive. On the same count and under the same terms, the value for `CS/C(C)=N/OC(=O)N(C)SN(C)C(=O)O/N=C(\C)SC` was “inactive”; that for `C=CCC1=C(C)[C@@H](OC(=O)[C@@H]2[C@@H](C=C(C)C)C2(C)C)CC1=O` was “inactive”; that for `CCON=C(CC)C1=C(O)CC(c2c(C)cc(C)cc2C)CC1=O` (stereo not given) was “inactive”. On the same count and under the same terms, under `COC(=O)N(OC)c1ccccc1COc1ccn(-c2ccc(Cl)cc2)n1` stands “inactive”; under `COc1cnc(OC)n2nc(NS(=O)(=O)c3c(OCC(F)F)cccc3C(F)(F)F)nc12`, “inactive”. For `CO/C=C(/C(=O)OC)c1ccccc1Oc1cc(Oc2ccccc2C#N)ncn1`, the AC50 was 30.2 µM (active). `COC(=O)C=C(C)OP(=O)(OC)OC`: the result was inactive. As for `CC(C)C1(C)N=C(c2nc3ccccc3cc2C(=O)O)NC1=O` (stereo not given), the outcome was inactive. Turning to `CCNc1nc(Cl)nc(NC(C)C)n1`, the call was inactive. For the molecule `COP(=S)(OC)Oc1nc(Cl)c(Cl)cc1Cl`, the call was inactive. Still for that read-out and setting: under `COc1nc(C)nc(NC(=O)NS(=O)(=O)c2ccccc2CCC(F)(F)F)n1` stands “inactive”. Still for that read-out and setting: under `COc1nc(C)nc(NC(=O)NS(=O)(=O)c2ccccc2Cl)n1` stands “inactive”. On to `Cc1cc(Cl)ccc1OCC(=O)O`, for which the call was inactive. With `N#Cc1cc(Br)c(O)c(Br)c1`, the molecule was called inactive. On to `N#Cc1nn(-c2c(Cl)cc(C(F)(F)F)cc2Cl)c(N)c1S(=O)C(F)(F)F` (stereo not given), for which the AC50 is 4.65 µM (active).

For the molecule `C#CCOS(=O)OC1CCCCC1Oc1ccc(C(C)(C)C)cc1` (stereo not given), the result was inactive. Same read-out and setting: under `CCCCNC(=O)OCC#CI` stands “inactive”; under `O=C(O)COc1nc(Cl)c(Cl)cc1Cl`, “inactive”. The same measure, in the same setting: the value for `CCc1nn(C)c(C(=O)NCc2ccc(C(C)(C)C)cc2)c1Cl` was “inactive”.

As for `CC(C)(C)c1ccc(CSc2cnn(C(C)(C)C)c(=O)c2Cl)cc1`, the result was inactive.

Regarding `CCOC(=O)C(Cl)Cc1cc(-n2nc(C)n(C(F)F)c2=O)c(F)cc1Cl` (stereo not given), the call was inactive. Take `COc1ccc(C(c2ccc(OC)cc2)C(Cl)(Cl)Cl)cc1`: the result was inactive. The same measure, in the same setting: under `Cc1ccc(-c2c(Cl)nc(C#N)n2S(=O)(=O)N(C)C)cc1` stands “inactive”; under `CCOc1cc(Oc2ccc(C(F)(F)F)cc2Cl)ccc1[N+](=O)[O-]`, “inactive”.

For the molecule `OC(c1ccc(Cl)cc1)(c1cncnc1)c1ccccc1Cl` (stereo not given), the AC50 was 17.2 µM (active). Consider `COC(=O)c1ccccc1C(=O)OC`, for which the molecule was classed as inactive.
